# B2AR arrestin: qHTS assay of beta-arrestin-biased ligands of beta2-adrenergic receptor. Beta-2 adrenergic receptor (Homo sapiens), P07550. beta-arrestin recruitment to beta2AR, cell-based reporter. Potency, µM (doses to about 46.1 µM), actives largely listed as activators. 330,000 compounds, 0.02% hits; active = well fitted activation curve with a large enough effect; inconclusive = small, poorly fitted or top-dose-only effect; also: nearly all actives have a fitted effect of over 65% in size
# D3 ag: qHTS of D3 Dopamine Receptor Agonist: qHTS; max activation, %; 410,000 compounds, 0.58% hits; D3R DiscoveRx beta-arrestin cells, luminescence, 90 min; in the data active = max activation above about 30%
# Target sequence (P35462 whole entry, looked up): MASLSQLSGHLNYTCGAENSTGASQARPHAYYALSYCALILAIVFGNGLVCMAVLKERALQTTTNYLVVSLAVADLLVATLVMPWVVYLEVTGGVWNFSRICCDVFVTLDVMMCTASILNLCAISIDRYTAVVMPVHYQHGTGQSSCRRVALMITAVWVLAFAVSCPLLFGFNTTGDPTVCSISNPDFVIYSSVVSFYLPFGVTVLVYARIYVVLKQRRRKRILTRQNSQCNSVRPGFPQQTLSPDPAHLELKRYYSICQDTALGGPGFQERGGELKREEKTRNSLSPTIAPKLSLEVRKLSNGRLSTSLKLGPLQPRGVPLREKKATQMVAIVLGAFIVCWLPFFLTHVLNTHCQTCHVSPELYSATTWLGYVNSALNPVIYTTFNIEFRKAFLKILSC
#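 Agonist mode: compounds and dopamine controls were applied to plated cells for 90 min at 37 degrees C after an overnight attachment at 1500 cells/well. Luminescent read-out followed 30 - 60 minutes at room temperature with DiscoveRx detection reagent.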
# D3 antag: qHTS of D3 Dopamine Receptor Antagonist: qHTS | D(3) dopamine receptor (Homo sapiens), P35462 | D3R cells, DiscoveRx beta-arrestin luminescence, antagonist mode; hits give low values | max response, negative = inhibition, % | 360,000 compounds, 2.5% hits; in the data active = max response below about -50%; inconclusive = no clear call, values can overlap the other calls
#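 Cells expressing the human receptor were seeded at 1500 cells/well, incubated overnight at 37 degrees C in 5% CO2, then exposed to library compounds with dopamine controls for 90 minutes at 37 degrees C before luminescent detection.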
# TSHR antag: Antagonists of the Thyroid Stimulating Hormone Receptor: HTS campaign; TSHR-expressing cells, TSH-stimulated cAMP HTRF, 2 h; hits give low values; 330,000 compounds, 0.2% hits; activity change, negative = inhibition, % at 11.5 µM; Thyrotropin receptor (Homo sapiens), P16473;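 active = activity change below a set negative limit, meaning inhibition stronger than a set level, cut at about -70% in these data; inconclusive = activity change between two set negative limits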
#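 TSHR-expressing cells, 200/well, pre-treated with compound, then stimulated with EC80 TSH (4nM final) for 2 hours at 37 deg C. cAMP measured by competitive HTRF: anti-cAMP cryptate antibody in lysis buffer plus cAMP-d2, read after 30 minutes at room temperature.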
# A number is an active result; i = inactive; ? = inconclusive; nt = no result shown. In the library only some 2.9% were active in any assay of this set; here they are far more common.
SMILES,B2AR arrestin,D3 ag,D3 antag,TSHR antag
CC(=O)N(c1ccc2oc(=O)sc2c1)S(=O)(=O)c1cccs1,i,i,-51,i
Cc1cccc([C@@H]2[C@@H]3C(=O)N(Cc4ccccc4)C(=O)[C@@H]3[C@]3(C)C(=O)N(c4cccc(Cl)c4)C(=O)N23)c1,i,i,-59.6,i
O=S(=O)(Nc1cccc(-c2ccc(N3CCCCCC3)nn2)c1)c1cccc(F)c1,i,i,i,i
O=C1CC[C@@H]2CC3(C[C@@H]4CCN1[C@H]24)Nc1cc(Cl)ccc1NC3=NC1CCCCC1 (stereo not given in full),nt,i,-63,nt
NC(=O)CC[C@@H]1NC(=O)[C@H](Cc2ccccc2)NC(=O)[C@H](Cc2ccc(O)cc2)NC(=O)CCSSC[C@@H](C(=O)N2CCC[C@H]2C(=O)N[C@@H](CCCN=C(N)N)C(=O)NCC(N)=O)NC(=O)[C@H](CC(N)=O)NC1=O,nt,i,nt,nt
Cc1cccc(NS(=O)(=O)c2ccc3c(c2)OCC(C(=O)N2CCCC2)O3)c1C (stereo not given),nt,i,nt,nt
CCOC(=O)c1ccc(NC(=O)CN2CCc3ccccc3C2)cc1,i,i,-62,i
COc1cc(OC)cc(-c2c(-c3cccs3)c3cc(-c4ccc(C(N)=O)cc4)ccc3n2C)c1,i,38.9,i,i
O=S1(=O)[C@H]2C[C@H](CO)O[C@@]2(CO)CN1Cc1ccc(-c2ccc(F)cc2)cc1,i,31,i,i
O=C(NCCCN1CCc2ccccc2C1)C1CCN(S(=O)(=O)N2CCC3(CC2)OCCO3)CC1,i,i,-64.8,i
Cc1nc(NC(=O)c2ccco2)sc1-c1csc(Nc2ccc(Cl)cc2)n1,i,52,i,i
CCCCOC(=O)c1ccc(NC(=S)NC(=O)c2c(Cl)cnn2C)cc1,i,i,-85,i
C=C1C(=O)O[C@@H]2C[C@@H](C)[C@@H]3C=CC(=O)[C@@]3(C)[C@@H](OC(C)=O)[C@H]12,i,i,-84.1,i
Cc1cc(OCC(O)CN2CCc3ccccc3C2)ccc1Cl (stereo not given),i,i,-98.1,i
CCOC(=O)c1cc(C)n(CC2CCC(C(=O)Nc3cc(OC)cc(OC)c3)CC2)c1C (stereo not given),nt,i,nt,nt
O=C(Cn1cc2c(n1)CCCC2)NCCCN1CCN(c2ccccc2F)CC1,i,i,-83,i
O=C(NCCN1CCCCC1)c1cc2ccccc2[nH]1,i,i,-72,i
O=C(c1ccccc1)N1CCCCC(Sc2nnnn2-c2ccccc2)C1=O (stereo not given),i,i,-59.7,i
COc1ccc(CC(N)c2csc(Nc3cccc(OC)n3)n2)cc1 (stereo not given),nt,i,-83,nt
O=C1OC2(c3ccc(O)cc3Oc3cc(O)ccc32)c2ccccc21,nt,30,nt,nt
Cc1ccc(N2C(=O)CC(N3CCN(C4CCc5ccccc5C4)CC3)C2=O)cc1 (stereo not given),i,i,-55,i
O=C(Nc1ccc(F)c(Cl)c1)C1Cc2ccccc2CN1S(=O)(=O)c1ccc(F)cc1 (stereo not given),nt,i,nt,nt
COc1ccc(-c2nc(CSCC(=O)NCCc3ccc(C)cc3)c(C)o2)cc1OC,nt,i,nt,nt
CCn1c(CNC(=O)c2ccc(OC)cc2)nnc1SCC(=O)Nc1cccc(C)c1,nt,i,nt,nt
CCOc1ccc(N(CC(=O)Nc2cc(C)cc(C)c2)S(C)(=O)=O)cc1,i,i,i,-73
SMILES,B2AR arrestin,D3 ag,D3 antag,TSHR antag
CCc1ccc(CNC(=O)CCN2C(=O)COc3ccccc32)cc1,nt,i,nt,nt
CCOc1ccccc1/C=C/c1onc(C)c1S(=O)(=O)N1CCC(C(=O)N2CCCCC2)CC1,nt,i,nt,nt
Cc1c(C(=O)N2CCOCC2)oc2c1-c1nn(CC(=O)NCc3cccc(Cl)c3)cc1CC2,nt,i,nt,nt
O=S(=O)(c1ccc(-c2csc(=Nc3ccc(OC(F)(F)Cl)cc3)n2CCCO)cc1)N1CCCC1,nt,i,nt,nt
COC(=O)c1ccccc1NC(=O)CCCn1nc(C)c2sc3ccccc3c2c1=O,nt,i,nt,nt
Cc1nc2c(C#N)cnn2c2c1CCN2CC1CCCO1 (stereo not given),i,43,i,i
CN1CCN(Cc2ccc(Sc3ccc(Cl)cc3)c([N+](=O)[O-])c2)CC1,i,i,-55,i
O=C(c1ccc(F)cc1)N1CCCCC(Sc2nnnn2-c2ccccc2)C1=O (stereo not given),i,i,i,i
Cc1ccc(C)n1-c1ccc(C(=O)NC2CCN(Cc3ccccc3)CC2)cc1,i,i,-52,i
Cc1ccc(C)c(NC(=O)CCS(=O)(=O)c2cccc3nsnc23)c1,nt,i,nt,nt
CCOC(=O)C1CCN(Cc2nc3ccc(Cl)cc3n2CCO)CC1,i,i,-66.1,i
COc1ccc(NC(=O)c2cc(C3CCCCN3C(=O)C3CCCCC3)on2)c(C)c1 (stereo not given),nt,i,i,nt
CC(=O)Nc1ccc(S(=O)(=O)Nc2c(NC3CCCCC3)c3ccccc3oc2=O)cc1,i,i,i,-89.2
Cc1ccc(NC(=O)C2=C(O)c3sccc3N(C)S2(=O)=O)cc1,i,i,?,i
COc1ccccc1N1CCN(CC(O)c2ccc3cc[nH]c3c2)CC1 (stereo not given),i,i,-82.2,i
O=C(NCCCN1CCCC1)[C@H](CSCc1ccccc1)N1Cc2ccccc2C1=O,i,i,-59.7,i
O=C(O)CSc1cc(NS(=O)(=O)c2ccc(Cl)cc2)c2ccccc2c1O,i,i,i,i
Cc1cc(OCC(=O)N2CCCCCC2)ccc1[N+](=O)[O-],i,i,i,i
COc1ccc(OC)c2sc(N(CCN(C)C)C(=O)/C=C/c3cccs3)nc12,i,i,i,i
Cc1ccc(NC(=O)Nc2nnc(-c3ccncc3)s2)cc1C,i,i,i,i
CN1CCN(C2=Cc3ccccc3Sc3cc(F)c(Cl)cc32)CC1,i,i,?,i
Cc1ccc(NC(=O)C(Cc2ccccc2)NS(=O)(=O)c2cccc3nsnc23)c(C)c1 (stereo not given),nt,i,nt,nt
CC(=O)c1ccc(N2CCN(CC(O)COC(c3ccccc3)c3ccccc3)CC2)cc1 (stereo not given),i,i,-69.2,i
COc1ccc2ccccc2c1CN1CCCC(CO)C1 (stereo not given),i,i,i,i
O=C1C(=O)c2ccccc2C(O)=C1c1ccccc1F,i,i,-72.5,i
SMILES,B2AR arrestin,D3 ag,D3 antag,TSHR antag
COc1ccccc1CCn1cnc(C)c1CC(C)C,nt,i,-78,nt
O=C(NN1C(=O)/C(=C/c2ccc(O)c([N+](=O)[O-])c2)SC1=S)c1ccccc1Cl,i,i,-74,i
Cc1cccc(NC(=O)Cn2c(=O)c3cccn3c3ccccc32)c1C,nt,i,nt,nt
CSc1ccc(OC2(C)CCN(Cc3ccccc3)C2)cc1 (stereo not given),nt,i,-73.4,nt
CCN(CC)C(=O)C1CCCN(Cc2ccccc2)C1 (stereo not given),i,i,i,i
CC(C)(C)NC(=O)C1CCC(C)(C(=O)O)C1(C)C (stereo not given),i,33,i,i
Cc1cccc[n+]1CC(=O)/C=C1\N(C)c2ccccc2C1(C)C,i,i,i,i
CCCn1nc2cc(C(=O)NCc3ccc4c(c3)OCO4)ccc2c1OCC,i,i,i,i
COc1ccc(CCNC(=O)C(C)n2nc(C)c3sc4ccccc4c3c2=O)cc1OC (stereo not given),nt,i,nt,nt
CCOC(=O)C(=C1Nc2ccccc2N1)n1c(-c2cnccn2)nc2ccccc21,nt,i,i,nt
Cn1cnc(S(=O)(=O)N2CCC(C(=O)NCc3ccc(F)cc3)CC2)c1,nt,i,nt,nt
COc1ccc(-c2nc(NC(=O)c3c(C)noc3C)sc2C)cc1,i,i,i,i
Cc1cccc(N(C)C(=O)C2CCN(S(=O)(=O)c3cccc4nonc34)CC2)c1,nt,i,nt,nt

# Screens deposited in PubChem by National Center for Advancing Translational Sciences (NCATS).
